Source: PubChem BioAssay (NCI)
About 79,000 compounds went through this panel and 15% of them were active in at least one assay; those are over-represented in the sample as a whole. Activity calls are given as the source filed them. Cut-off read from the data, not from the text of the source: active = growth inhibition above about 70%; inactive = the rest.

Tests used:
[1] = NCI Yeast Anticancer Drug Screen. Data for the rad50 strain (AID 155);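 note: 0% = growth of vehicle-only cultures of the same strain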; conditions: S. cerevisiae rad50 strain growth inhibition; at 50.0 µM; active compounds read high
Outline: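 Growth of the mutant yeast was measured after compound exposure and referenced to vehicle-treated cultures.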

[2] = NCI Yeast Anticancer Drug Screen. Data for the mec2-1 strain (AID 157); conditions: S. cerevisiae mec2-1 strain, at 50.0 µM, active compounds read high
Outline: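 Using mec2-1 yeast: add compound, measure growth, express inhibition versus vehicle-treated cultures.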

[3] = NCI Yeast Anticancer Drug Screen. Data for the sgs1 mgt1 strain (AID 161);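 note: 0% = growth of cultures given vehicle only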; conditions: S. cerevisiae sgs1 mgt1 strain, at 50.0 µM, active compounds read high
Outline: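 Compounds are added to genetically altered yeast, and growth is compared with cultures given vehicle alone to give percent inhibition.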

[4] = NCI Yeast Anticancer Drug Screen. Data for the cln2 rad14 strain (AID 165);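 note: 0% = growth equal to vehicle treated cultures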; conditions: S. cerevisiae cln2 rad14 strain, at 50.0 µM, active compounds read high
Outline: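 Yeast strain cln2 rad14, bearing defects in cell cycle control and DNA repair, serves as the test system; values reflect growth inhibition compared with vehicle.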

[5] = NCI Yeast Anticancer Drug Screen. Data for the bub3 strain (AID 167); conditions: S. cerevisiae bub3 mutant strain, at 50.0 µM, active compounds read high
Outline: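 Whole-cell yeast assay. The mutant strain was incubated with compounds, and growth inhibition was determined by comparison with vehicle-treated cells.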

[6] = NCI Yeast Anticancer Drug Screen. Data for the mlh1 rad18 strain (AID 175); conditions: S. cerevisiae mlh1 rad18 strain growth inhibition; at 50.0 µM; active compounds read high
Outline: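 Steps: expose repair-defective yeast to compound; measure growth; express inhibition against vehicle-treated controls.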

Measured: growth inhibition

COc1cccc2c1Cc1ccccc1-2
inactive: [1] 50.3% | [2] -3.6% | [3] 13.3% | [4] 12.8% | [5] 43.1% | [6] 24.4%

COc1cc2c(c(OC)c1OC)-c1ccc(SC)c(=O)cc1[C@@H](NC1OC(CO)C(O)C(O)C1O)CC2 (some centres undefined)
inactive: [1] -10.6% | [2] -1.85% | [3] 5.25% | [4] 6.2% | [5] 5.05% | [6] 3.45%

Cc1ccc(C(C)C)c(OCC(=O)O)c1
inactive: [1] 15.4% | [2] 12% | [3] 24.2% | [4] 8.65% | [6] 25.6%

CSc1nsc(N)n1
inactive: [1] -13.3% | [2] 2.5% | [3] -4.2% | [4] -26.9% | [5] 16.8% | [6] 20.7%

NC(=O)OCCO
inactive: [1] 19.2% | [2] 6.45% | [3] 10.9% | [4] 9.65% | [5] -2.35% | [6] 26.5%

CCOC(OCC)C(=O)c1ccccc1
inactive: [1] -0.5% | [2] -19.9% | [3] -4.1% | [4] 9.2% | [5] 6.25% | [6] 25.1%

O=C1CSc2ccccc2N1
inactive: [1] -35% | [2] -8.45% | [3] 32% | [4] -12.7% | [5] 1.3% | [6] 11.2%

CCCCCC#CC(=O)O
inactive: [1] -3.05% | [2] -3.95% | [3] -8.05% | [4] 17.9% | [5] -7.3% | [6] 19.4%

CC(=O)N(C(C)=O)c1ccc(C)cc1
inactive: [1] -13.7% | [2] -18.9% | [3] -14.7% | [4] -9.75% | [6] -13.9%

NS(=O)(=O)c1cc(=O)[nH]c(=O)[nH]1
inactive: [1] -12.2% | [2] -10.8% | [3] -0.5% | [4] -4% | [6] 3.4%

O=c1[nH]c(=O)c2cc(Cl)cc(Cl)c2[nH]1
inactive: [1] -2.05% | [2] -15.3% | [3] -1.4% | [4] 14% | [5] 9.25% | [6] 7.3%

Cc1ccc[n+](CCC(N)=O)c1
inactive: [1] -18.4% | [2] -41.4% | [3] -10.8% | [4] 1.2% | [6] -6.75%

CNc1ccccc1C(=O)N/N=C/C=C/c1ccccc1
inactive: [1] 31.6% | [2] 0.35% | [3] 31.1% | [4] 2.65% | [6] 14.5%

CCC12OC(COc3ccccc3)CN1CCN2c1ccccc1 (centres undefined)
inactive: [1] -12.2% | [2] -6.15% | [3] -10.7% | [4] 3.15% | [6] -11.5%

Cc1[nH]c(=S)[nH]c(=O)c1C
inactive: [1] -5.1% | [2] -28.3% | [3] -35.6% | [4] -3.4% | [5] -34.4% | [6] -1.7%

NC(=S)N/N=C/c1ccc(OC(=O)COc2ccccc2)cn1
inactive: [1] -2.8% | [2] -13.4% | [3] 14.3% | [4] 7.45% | [5] -11% | [6] 9.9%

C=CCNC(=S)N/C=C(/C(=O)c1ccccc1)c1ccccc1
inactive: [1] -53.6% | [2] -23.8% | [3] -45.2% | [4] -31.5% | [6] -53.6%

CCOC(=O)N[C@H]1CCc2cc(OC)c(OC)c(OC)c2-c2ccc(SC)c(=O)cc21
inactive: [1] 33.5% | [2] -16.5% | [3] 16.2% | [4] 5.1% | [6] -1.55%

CCCCn1cnc2c(=O)[nH]cnc21
inactive: [1] 3.2% | [2] 2.25% | [3] -5.15% | [5] 8.95% | [6] 2.3%

CCCCN(C=S)CCCC
inactive: [1] 9.65% | [2] -2% | [3] -5.7% | [4] 13.7% | [6] 10.7%

O=C(Nc1ccc([N+](=O)[O-])cc1)C(=O)Nc1ccc([N+](=O)[O-])cc1
inactive: [1] -8.7% | [2] -24.2% | [3] 11.6% | [5] 3.1% | [6] 5.3%

O=C(OCc1ccccc1)n1nnc2ccccc21
inactive: [1] 27.8% | [2] -4.05% | [3] 8.55% | [5] 19.2% | [6] 2.45%

NCC(O)C(O)C(O)C(O)CO (centres undefined)
inactive: [1] 13.2% | [2] 6.8% | [3] 15.1% | [5] 18.1%

C=C(C)[C@@H]1CC[C@]2(CO)CC[C@]3(C)[C@H](CC[C@@H]4[C@@]5(C)CC[C@H](O)C(C)(C)[C@@H]5CC[C@]43C)[C@@H]12
inactive: [1] 15.6% | [2] -4.3% | [3] -18.1% | [5] -11.7% | [6] 29.1%

Nc1c(O)c(S(=O)(=O)O)c(O)c2c1C(=O)c1ccccc1C2=O
inactive: [1] 27.4% | [2] -2.7% | [3] 31.1% | [5] 34.9% | [6] 33.6%

COC(C(=O)C(O)C(C)O)C1Cc2cc3cc(OC4CC(OC5CC(O)C(O)C(C)O5)C(O)C(C)O4)c(C)c(O)c3c(O)c2C(=O)C1OC1CC(OC2CC(O)C(OC3CC(C)(O)C(O)C(C)O3)C(C)O2)C(O)C(C)O1 (centres undefined)
inactive: [1] -6.6% | [2] -23.4% | [3] -12.5% | [5] -11.2%

CCCCCCCCCCCCCC/C=C\C(CC(=O)O)C(=O)O (centres undefined)
inactive: [1] 4.6% | [2] -15.5% | [3] 6.1% | [4] -32.6% | [6] -19.2%

CC(=O)OC/C(C)=C\CC(C)COC(C)=O (centres undefined)
inactive: [1] -9.25% | [2] 3.35% | [3] 14.4% | [5] -18.6% | [6] -0.75%

COC(=O)c1ccccc1C(=O)c1c(C)cc(C)cc1C
inactive: [1] 13.8% | [2] 28.2% | [3] 34.1% | [5] 46.9% | [6] 50.3%

Clc1cccc(Cl)c1CSc1nc2ccccc2n2cccc12
inactive: [1] -13.3% | [2] -26.8% | [3] 5.2% | [6] -19%

CCCNS(=O)(=O)c1ccc(Cl)cc1
inactive: [1] 20.1% | [2] -2.9% | [3] -0.45% | [5] -4.75%

Cn1c(=O)c2[nH]c(CCCCC(=O)O)nc2n(C)c1=O
inactive: [1] -7.8% | [2] -13.2% | [3] -34.1% | [5] -39.4%

O=c1cc(Cl)nc2ccccn12
inactive: [1] 18.6% | [2] -1.1% | [3] -11% | [4] -52.3% | [6] 4.5%

CC(c1ccccc1)N(C)C (centres undefined)
inactive: [1] 12.7% | [2] -1.8% | [3] 0.4% | [5] 5.9% | [6] 1.6%

Clc1ccc(-c2noc(/C=C\c3ccccc3)n2)cc1
inactive: [1] 12.7% | [2] -20.1% | [3] 4.8% | [4] 12.1% | [6] 7.45%

CC1CC2C3CCC4=CC(=O)CCC4(C)C3CCC2(C)C1(O)C(=O)CO (centres undefined)
inactive: [1] 2% | [2] -0.8% | [3] 9.1% | [5] -14.3% | [6] -0.55%

C=COC(=O)CCOCC(CC)CCCC (centres undefined)
inactive: [1] -6.1% | [2] -15.1% | [3] 8.95% | [5] -4.55% | [6] -6.55%

ClCc1cccc2c(CCl)cccc12
inactive: [1] 59.6% | [2] -6.25% | [3] 0.9% | [5] -14.7% | [6] 12.4%

CCCCc1ccc2nc(NC(=O)OC)[nH]c2c1
inactive: [1] -4.25% | [2] 21.5% | [3] 13.6% | [6] 11.1%

CN1C(=O)NC(c2ccc(Cl)cc2)(c2ccc(Cl)cc2)C1=O
active: [6] 91%
inactive: [1] 44.9% | [2] 11.1% | [3] -23% | [5] -8%

Cc1nc(O)cc(=O)[nH]1
inactive: [1] 17.7% | [2] -6.9% | [3] -14.2% | [5] -15.3% | [6] 10.1%

CCCC1OC(c2ccco2)OCC1CC (centres undefined)
inactive: [1] 30.8% | [2] -2.15% | [3] 18.6% | [4] -27.8% | [6] 27.1%

COC1OC(COC(C)=O)C(OC(C)=O)C(OC(C)=O)C1OC(C)=O (centres undefined)
inactive: [1] 10.7% | [2] 3.05% | [3] 47.2% | [5] 2.05% | [6] 13.2%
